A short description of assay [1]: ATG_GLI_CIS: Attagene CIS-FACTORIAL HepG2 Assay for human Zinc Finger Protein GLI1 (AID 2282945). The following applies: HepG2, Attagene cis-factorial reporter mRNA, GLI element; actives raise or lower the signal. Put shortly:
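Bidirectional curve fits relative to DMSO, using reporter mRNA levels from RT-PCR plus capillary electrophoresis. Cells were HepG2 transiently carrying cis-regulated reporter constructs, harvested 24 h after dosing.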

For assay [2], the target named is Bile acid receptor (Homo sapiens) (UniProt Q96RI1). Put plainly: ATG_IR1_CIS: Attagene CIS-FACTORIAL HepG2 Assay for human Nuclear Receptor Subfamily 1 Group H Member 4 (NR1H4), IR1 submotif (AID 2282946). The following applies: IR1 reporter transcription, actives raise or lower the signal. In a few lines: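 Cells (human HepG2) carry transiently transfected cis-promoter reporter transcription units. Compounds are incubated 24 h, total RNA is reverse-transcribed and amplified, and labelled fragments are resolved by capillary electrophoresis. Curves use DMSO as baseline.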

Assay [3] is described as follows: ATG_ISRE_CIS: Attagene CIS-FACTORIAL HepG2 Assay for human Interferon Regulatory Factor 1 (IRF1) binding to an Interferon-Stimulated Response Element (ISRE) (AID 2282948). As to conditions: HepG2 ISRE cis-reporter (Attagene), mRNA transcription readout; actives raise or lower the signal. In a few lines:
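Transfected HepG2 (multiple reporter transcription units, cis elements) dosed 24 h. RNA → oligo(dT) RT → PCR → 6-FAM primer extension → HpaI → CE. DMSO = negative control/baseline.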

Assay [4] is described as follows: ATG_M_32_CIS: Attagene CIS-FACTORIAL HepG2 Assay for M32 Transcription Factor (Internal Marker) (AID 2282949).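 Further: background control marker of the multiplexed CIS panel rather than a real target.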 As to conditions: HepG2 Attagene cis-factorial M32 reporter, mRNA; actives raise or lower the signal. In a few lines: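 Internal background marker read-out: RT-PCR/capillary electrophoresis fluorescence of reporter transcripts from transiently transfected HepG2 cells after 24 h chemical exposure. Activity fitted bidirectionally relative to DMSO negative control.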

Assay [5] is described as follows: ATG_M_06_CIS: Attagene CIS-FACTORIAL HepG2 Assay for M06 Transcription Factor (Internal Marker) (AID 2282950). As to conditions: HepG2 Attagene CIS-FACTORIAL M06 internal marker reporter; actives raise or lower the signal. In a few lines: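 Measured 24 h post-dosing in transiently transfected HepG2 cells, this internal-marker endpoint reports reporter mRNA via RT-PCR with fluorescent primer extension and capillary electrophoresis. DMSO served as negative control and baseline for bidirectional fitting.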

The target of assay [6] is Hypoxia-inducible factor 1-alpha (Homo sapiens) (UniProt Q16665). Put plainly: ATG_HIF1a_CIS: Attagene CIS-FACTORIAL HepG2 Assay for human Hypoxia Inducible Factor 1 (HIF1A) (AID 2282951). The following applies: HepG2 Attagene cis-factorial HIF1a reporter transcription; actives raise or lower the signal. In a few lines: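 Transient MRTU transfection of human HepG2 liver cells, 24 h compound treatment, then total RNA isolation, oligo(dT) reverse transcription, PCR amplification, fluorescent labelling and capillary electrophoresis of reporter fragments. Gain or loss relative to DMSO.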

Assay [7] addresses Heat shock factor protein 1 (Homo sapiens) (UniProt Q00613). Description: ATG_HSE_CIS: Attagene CIS-FACTORIAL HepG2 Assay for human Heat Shock Transcription Factor 1 (HSE) (AID 2282953). The following applies: HepG2 HSE cis-reporter, Attagene RNA transcription; actives raise or lower the signal. In a few lines: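 Reporter mRNA induction in HepG2 is measured 24 h after dosing, using transiently transfected multiplexed cis-regulated reporter units. Signal comes from capillary electrophoresis of labelled RT-PCR products, with DMSO as negative control.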

The nature of assay [8]: ATG_MRE_CIS: Attagene CIS-FACTORIAL HepG2 Assay for human Metal Responsive Element (MRE) (AID 2282954). The following applies: HepG2 MRE cis-reporter transcription, Attagene multiplex; actives raise or lower the signal. In a few lines: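 After a 24 h chemical exposure, transiently transfected HepG2 cells yield RNA whose reporter sequences are amplified, FAM-labelled and sized by capillary electrophoresis. Curves are fitted bidirectionally relative to DMSO.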

Assay [9] can be described thus: ATG_PBREM_CIS: Attagene CIS-FACTORIAL HepG2 Assay for human Phenobarbital-responsive Enhancer Module (PBREM) (AID 2282955). The following applies: HepG2 PBREM cis-reporter, Attagene multiplexed transcription; actives raise or lower the signal. Put shortly:
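Endogenous transcription factors in human liver HepG2 cells drive a PBREM cis-element reporter, whose transcript level after 24 h treatment is quantified by RT-PCR with capillary electrophoresis; activity fitted in both directions against DMSO.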

For assay [10], the target named is Paired box protein Pax-6 (Homo sapiens) (UniProt P26367). Description: ATG_Pax6_CIS: Attagene CIS-FACTORIAL HepG2 Assay for human Paired Box 6 (PAX6) (AID 2282956). As to conditions: HepG2 CIS-FACTORIAL PAX6 reporter transcription, RNA readout; actives raise or lower the signal. Put shortly: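 Transient MRTU transfection of HepG2 → compound exposure 24 h → TriZol RNA, oligo(dT) RT → PCR, 6-FAM primer extension, HpaI cut → capillary electrophoresis; activity fitted both directions against DMSO.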

A short description of assay [11]: ATG_PXRE_CIS: Attagene CIS-FACTORIAL HepG2 Assay for human Pregnane X Receptor Element (PXRE) (AID 2282957). The following applies: HepG2 Attagene CIS-FACTORIAL PXRE reporter, mRNA; actives raise or lower the signal. Put shortly:
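Cis-element reporter mRNA in human hepatoma HepG2 cells is measured 24 h post-dosing by RT-PCR, primer-extension labeling and capillary electrophoresis; gain or loss of signal is fitted relative to DMSO.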

A short description of assay [12]: ATG_PPRE_CIS: Attagene CIS-FACTORIAL HepG2 Assay for human Peroxisome Proliferator-activated Response Element (PPRE) (AID 2282958). The following applies: HepG2 PPRE cis-element reporter, Attagene transcription factor profiling; actives raise or lower the signal. Put shortly:
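HepG2, transient MRTU transfection (cis promoter elements, endogenous TFs). 24 h dosing. RNA → oligo(dT) RT → PCR → 6-FAM primer extension → HpaI digest → CE. Bidirectional fit vs DMSO.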

The nature of assay [13]: ATG_RORE_CIS: Attagene CIS-FACTORIAL HepG2 Assay for human RAR-related Orphan Receptor Element (RORE) (AID 2282959). As to conditions: HepG2 Attagene cis-factorial RORE reporter, mRNA; actives raise or lower the signal. In a few lines: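 Transient MRTU transfection of human HepG2 liver cells (FuGene 6); 24 h compound exposure; TriZol RNA, oligo(dT) RT, PCR, FAM labeling, HpaI cut, CE fragment analysis. DMSO = negative control/baseline.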

Assay [14] in a line: ATG_Sox_CIS: Attagene CIS-FACTORIAL HepG2 Assay for human SRY-box transcription factor (SOX) (AID 2282960). The following applies: HepG2 Attagene cis-factorial SOX reporter, mRNA; actives raise or lower the signal. Put shortly:
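Endogenous factor activity in human liver HepG2 cells carrying transfected cis-regulated reporter units. RNA taken 24 h post-dose, reverse-transcribed, PCR-amplified and sized by capillary electrophoresis. Gain or loss of signal fitted relative to DMSO.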

The target of assay [15] is Transcription factor Sp1 (Homo sapiens) (UniProt P08047). Put plainly: ATG_Sp1_CIS: Attagene CIS-FACTORIAL HepG2 Assay for human Specificity Protein 1 (Sp1) (AID 2282961). The following applies: HepG2 Sp1 cis-reporter transcription, actives raise or lower the signal. In a few lines: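 Transient MRTU-transfected HepG2, 24 h compound exposure. Total RNA → oligo(dT) RT → PCR of reporter → 6-FAM primer extension → HpaI digest → CE. Endpoint fitted both directions vs DMSO.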

Assay [16] is described as follows: ATG_SREBP_CIS: Attagene CIS-FACTORIAL HepG2 Assay for human Sterol Regulatory Element Binding (SREBP) (AID 2282962). The following applies: HepG2 Attagene cis-factorial SREBP reporter, mRNA; actives raise or lower the signal. In a few lines:
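Transfected HepG2 (cis-regulated reporter library, endogenous TFs) → compound 24 h → total RNA → oligo(dT) RT → reporter-specific PCR → FAM primer extension, HpaI cut → CE fluorescence. Fit bidirectional vs DMSO.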

Assay [17] addresses Signal transducer and activator of transcription 3 (Homo sapiens) (UniProt P40763). Description: ATG_STAT3_CIS: Attagene CIS-FACTORIAL HepG2 Assay for human Signal Transducer and Activator of Transcription 3 (STAT3) (AID 2282963). As to conditions: HepG2, Attagene cis-factorial STAT3 reporter transcription; actives raise or lower the signal. In a few lines:
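After a 24 h compound incubation, total RNA from MRTU-transfected HepG2 cells was converted to cDNA and reporter sequences PCR-amplified, labelled and profiled by capillary electrophoresis. Gain and loss of signal were referenced to DMSO.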

Assay [18] is described as follows: ATG_TA_CIS: Attagene CIS-FACTORIAL HepG2 Assay for human TA Basal Promoter (AID 2282964). As to conditions: HepG2 Attagene CIS-factorial TA basal promoter reporter; actives raise or lower the signal. In a few lines:
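Cis-factorial format in HepG2: reporters report endogenous factors, not chimeric Gal4 fusions. After 24 h treatment, reporter transcripts were measured by RT-PCR-capillary electrophoresis fluorescence, analysed bidirectionally versus DMSO.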

Assay [19] can be described thus: ATG_GRE_CIS: Attagene CIS-FACTORIAL HepG2 Assay for human Glucocorticoid Response Elements (GRE) (AID 2282947). As to conditions: HepG2 GRE cis-reporter, Attagene multiplex mRNA; actives raise or lower the signal. Put shortly:
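Assay uses human hepatoma HepG2 cells transfected with cis-promoter reporter units, exposed 24 h. mRNA from reporters detected by RT-PCR plus capillary electrophoresis; DMSO serves as negative control and baseline.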

Assay [20] concerns the target Hepatocyte nuclear factor 6 (Homo sapiens) (UniProt Q9UBC0). Put plainly: ATG_HNF6_CIS: Attagene CIS-FACTORIAL HepG2 Assay for human Hepatocyte Nuclear Factor 6 (HNF6) (AID 2282952). As to conditions: HepG2 Attagene cis-factorial HNF6 reporter transcription; actives raise or lower the signal. Put shortly:
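Transiently transfected HepG2 cells expressing cis-regulated reporter transcription units were exposed to chemical for 24 h in a 24-well format. Reporter transcript abundance was determined by fluorescence capillary electrophoresis.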

For orientation: AC50 means the midpoint of the concentration-response curve, whichever way the signal moves.

Each structure is given as a SMILES string. Activity calls are given as the source filed them. How the source made its calls: active means hit-call score of the fitted dose curve at least 0.9, where 1 is the maximum; inactive means score below 0.9.

Chain of Signal transducer and activator of transcription 3 (Homo sapiens) (P40763 whole entry, looked up): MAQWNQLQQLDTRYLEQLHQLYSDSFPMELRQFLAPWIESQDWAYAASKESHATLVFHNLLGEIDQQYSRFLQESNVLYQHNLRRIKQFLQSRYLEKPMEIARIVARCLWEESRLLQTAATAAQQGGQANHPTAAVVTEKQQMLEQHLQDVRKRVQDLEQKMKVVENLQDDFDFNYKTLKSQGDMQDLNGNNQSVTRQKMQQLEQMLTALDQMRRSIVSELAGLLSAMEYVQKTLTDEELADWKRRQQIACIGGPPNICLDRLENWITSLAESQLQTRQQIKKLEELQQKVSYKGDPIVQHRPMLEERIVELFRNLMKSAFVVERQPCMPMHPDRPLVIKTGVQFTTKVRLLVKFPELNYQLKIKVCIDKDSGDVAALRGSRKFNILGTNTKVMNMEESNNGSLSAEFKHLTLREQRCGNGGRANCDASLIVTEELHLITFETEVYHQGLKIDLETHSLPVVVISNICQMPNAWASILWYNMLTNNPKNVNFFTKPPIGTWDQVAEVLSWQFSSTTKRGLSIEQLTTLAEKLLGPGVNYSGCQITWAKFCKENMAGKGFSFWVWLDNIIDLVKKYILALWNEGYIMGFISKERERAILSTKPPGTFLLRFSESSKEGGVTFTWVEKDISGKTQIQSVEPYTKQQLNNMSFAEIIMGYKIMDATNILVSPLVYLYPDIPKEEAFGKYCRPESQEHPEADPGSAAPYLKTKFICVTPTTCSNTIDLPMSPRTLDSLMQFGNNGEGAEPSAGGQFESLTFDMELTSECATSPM
Chain of Transcription factor Sp1 (Homo sapiens) (P08047 whole entry, looked up): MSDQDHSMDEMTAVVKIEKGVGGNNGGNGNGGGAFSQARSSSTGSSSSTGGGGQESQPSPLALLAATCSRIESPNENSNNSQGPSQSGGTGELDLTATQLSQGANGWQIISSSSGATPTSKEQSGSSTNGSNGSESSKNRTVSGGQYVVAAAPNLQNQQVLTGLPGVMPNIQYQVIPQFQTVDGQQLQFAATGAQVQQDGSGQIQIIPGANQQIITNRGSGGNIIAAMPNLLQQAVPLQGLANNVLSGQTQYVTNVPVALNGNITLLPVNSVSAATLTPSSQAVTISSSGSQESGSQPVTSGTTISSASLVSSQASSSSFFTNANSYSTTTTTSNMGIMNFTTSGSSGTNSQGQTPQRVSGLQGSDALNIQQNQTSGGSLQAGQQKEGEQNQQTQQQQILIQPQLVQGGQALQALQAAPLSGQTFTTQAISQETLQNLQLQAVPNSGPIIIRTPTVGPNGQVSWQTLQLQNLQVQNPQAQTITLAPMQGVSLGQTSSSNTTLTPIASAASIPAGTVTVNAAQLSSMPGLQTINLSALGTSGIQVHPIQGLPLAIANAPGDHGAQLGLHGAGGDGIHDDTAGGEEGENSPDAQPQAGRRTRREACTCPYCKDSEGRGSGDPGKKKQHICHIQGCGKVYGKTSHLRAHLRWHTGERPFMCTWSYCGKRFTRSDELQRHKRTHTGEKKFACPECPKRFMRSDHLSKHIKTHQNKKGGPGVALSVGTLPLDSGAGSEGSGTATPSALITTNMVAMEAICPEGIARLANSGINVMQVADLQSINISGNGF
Chain of Hypoxia-inducible factor 1-alpha (Homo sapiens) (Q16665 whole entry, looked up, the tested form may be a part): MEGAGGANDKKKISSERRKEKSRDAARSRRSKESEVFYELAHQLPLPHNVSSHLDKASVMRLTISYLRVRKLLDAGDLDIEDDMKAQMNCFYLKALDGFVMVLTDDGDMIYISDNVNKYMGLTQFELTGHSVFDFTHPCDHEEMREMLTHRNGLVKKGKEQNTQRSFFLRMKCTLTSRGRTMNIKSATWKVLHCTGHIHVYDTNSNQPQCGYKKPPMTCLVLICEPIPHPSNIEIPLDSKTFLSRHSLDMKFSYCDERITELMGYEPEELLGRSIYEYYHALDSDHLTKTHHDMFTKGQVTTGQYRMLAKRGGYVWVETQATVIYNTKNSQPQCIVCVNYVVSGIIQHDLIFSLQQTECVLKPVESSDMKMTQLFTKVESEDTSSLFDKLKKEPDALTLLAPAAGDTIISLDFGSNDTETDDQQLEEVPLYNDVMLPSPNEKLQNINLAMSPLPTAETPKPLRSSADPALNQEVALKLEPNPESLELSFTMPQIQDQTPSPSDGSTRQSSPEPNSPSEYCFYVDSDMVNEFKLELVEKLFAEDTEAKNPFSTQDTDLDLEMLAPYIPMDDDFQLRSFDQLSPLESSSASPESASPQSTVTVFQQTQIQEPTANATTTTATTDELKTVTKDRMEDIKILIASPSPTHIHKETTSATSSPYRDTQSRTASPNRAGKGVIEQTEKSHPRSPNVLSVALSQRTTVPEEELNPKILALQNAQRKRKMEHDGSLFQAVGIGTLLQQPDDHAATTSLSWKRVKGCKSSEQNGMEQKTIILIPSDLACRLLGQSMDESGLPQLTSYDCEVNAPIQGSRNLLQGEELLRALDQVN
Chain of Paired box protein Pax-6 (Homo sapiens) (P26367 whole entry, looked up): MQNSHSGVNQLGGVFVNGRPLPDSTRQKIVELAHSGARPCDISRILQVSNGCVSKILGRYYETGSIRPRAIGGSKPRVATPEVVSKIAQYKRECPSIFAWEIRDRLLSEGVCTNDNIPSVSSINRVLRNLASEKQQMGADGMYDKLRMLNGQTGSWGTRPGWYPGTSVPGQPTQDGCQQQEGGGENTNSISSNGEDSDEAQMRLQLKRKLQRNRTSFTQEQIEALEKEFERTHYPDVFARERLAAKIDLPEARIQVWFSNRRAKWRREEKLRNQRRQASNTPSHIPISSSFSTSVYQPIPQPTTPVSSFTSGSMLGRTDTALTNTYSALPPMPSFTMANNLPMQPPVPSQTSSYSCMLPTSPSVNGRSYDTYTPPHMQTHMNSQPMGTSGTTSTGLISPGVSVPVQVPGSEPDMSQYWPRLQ
Chain of Heat shock factor protein 1 (Homo sapiens) (Q00613 whole entry, looked up): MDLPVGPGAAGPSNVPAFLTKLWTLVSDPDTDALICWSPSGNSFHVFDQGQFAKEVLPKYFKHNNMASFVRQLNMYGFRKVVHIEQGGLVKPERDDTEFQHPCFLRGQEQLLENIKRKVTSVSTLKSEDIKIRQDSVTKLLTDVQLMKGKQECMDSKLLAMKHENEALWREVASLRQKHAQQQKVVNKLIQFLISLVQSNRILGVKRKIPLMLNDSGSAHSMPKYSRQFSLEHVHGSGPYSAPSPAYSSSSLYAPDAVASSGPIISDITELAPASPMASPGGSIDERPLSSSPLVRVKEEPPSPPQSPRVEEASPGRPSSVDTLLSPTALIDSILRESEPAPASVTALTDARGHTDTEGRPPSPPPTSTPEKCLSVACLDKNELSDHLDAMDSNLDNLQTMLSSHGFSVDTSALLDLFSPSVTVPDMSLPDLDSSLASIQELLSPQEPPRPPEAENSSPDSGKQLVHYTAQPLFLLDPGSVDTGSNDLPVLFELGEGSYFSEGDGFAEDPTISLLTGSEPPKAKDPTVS
Chain of Bile acid receptor (Homo sapiens) (Q96RI1 whole entry, looked up, the tested form may be a part): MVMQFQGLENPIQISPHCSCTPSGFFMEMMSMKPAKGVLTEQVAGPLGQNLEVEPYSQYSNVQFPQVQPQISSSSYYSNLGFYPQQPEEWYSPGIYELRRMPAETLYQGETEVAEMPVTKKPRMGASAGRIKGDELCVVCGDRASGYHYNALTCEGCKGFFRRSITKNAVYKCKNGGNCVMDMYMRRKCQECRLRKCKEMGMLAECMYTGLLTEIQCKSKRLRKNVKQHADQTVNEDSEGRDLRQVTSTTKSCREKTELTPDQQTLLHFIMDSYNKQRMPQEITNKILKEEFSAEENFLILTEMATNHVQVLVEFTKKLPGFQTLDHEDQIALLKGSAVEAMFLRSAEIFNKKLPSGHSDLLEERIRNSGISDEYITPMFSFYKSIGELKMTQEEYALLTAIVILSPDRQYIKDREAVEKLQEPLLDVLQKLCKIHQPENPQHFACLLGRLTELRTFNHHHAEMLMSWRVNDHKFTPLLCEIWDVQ
Chain of Hepatocyte nuclear factor 6 (Homo sapiens) (Q9UBC0 whole entry, looked up): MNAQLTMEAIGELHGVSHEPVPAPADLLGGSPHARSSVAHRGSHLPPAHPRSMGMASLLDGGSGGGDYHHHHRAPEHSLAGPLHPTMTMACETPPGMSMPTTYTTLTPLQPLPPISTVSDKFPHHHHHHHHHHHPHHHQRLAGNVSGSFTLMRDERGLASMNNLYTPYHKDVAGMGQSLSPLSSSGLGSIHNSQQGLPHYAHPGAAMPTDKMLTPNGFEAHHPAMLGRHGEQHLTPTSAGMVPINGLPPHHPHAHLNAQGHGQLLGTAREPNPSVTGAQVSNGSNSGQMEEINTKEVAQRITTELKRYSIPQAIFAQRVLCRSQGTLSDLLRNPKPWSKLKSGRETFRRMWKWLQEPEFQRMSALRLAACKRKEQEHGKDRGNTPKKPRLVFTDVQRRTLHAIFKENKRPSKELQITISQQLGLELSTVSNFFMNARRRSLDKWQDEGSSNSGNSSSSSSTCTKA

In the case of `COCCOCCOC`, the call in [1], in assay [2], in assay [3], in assay [4], in [5] and in [6] was inactive. Further, the outcome in assay [7], in assay [8], in assay [9], in assay [10], in assay [11] and in assay [12] was inactive. The compound was classed as inactive in [13], in assay [14], in [15], in assay [16], in [17] and in assay [18].
`CCCCCCCCCCC`: the call in assay [1], in [19], in assay [3], in assay [4], in assay [5] and in assay [6] was inactive. Also, the result in [20], in assay [7], in assay [8], in [9], in [10] and in [13] was inactive. For the same compound, the result in [14], in assay [15], in assay [16], in assay [17] and in assay [18] was inactive.
As for `COc1cc(C=O)ccc1O`, the compound was called inactive in [1], in assay [2], in assay [3], in [4], in assay [5] and in assay [6]. The call in [8], in assay [9], in assay [10], in assay [12], in assay [13] and in [14] was inactive. Besides, the call in assay [15], in assay [16], in assay [17] and in [18] was inactive.
As for `CC(=O)OCCOCCOCCOC(C)=O`, the call in [1], in assay [2], in [3], in [4], in [5] and in assay [7] was inactive. The compound was classed as inactive in [8], in [9], in assay [10], in [11], in assay [12] and in [13]. Also, the result in [14], in assay [15], in assay [16], in assay [17] and in assay [18] was inactive. Besides, in [6], the concentration at half-maximal activity (AC50) was 39.4 µM (active).
